Reference: the antibiotic and cytotoxicity screens of Wong et al. (2023)
Screen size: about 39,000 compounds; about 500 (1.3%) were called active. Only a selection was taken, and actives are over-represented in it overall.

tested on: S. aureus RN4220; experiment: growth inhibition call (relative growth <= 0.2); conditions: 50 µM

Structure (SMILES) | growth inhibition call
C[C@@H]1CN([C@@H](C)CO)C(=O)c2cc(NC(=O)NC3CCCCC3)ccc2O[C@@H](C)CCCCO[C@H]1CN(C)S(=O)(=O)c1ccc(F)cc1 | inactive
C[C@@H]1CN([C@@H](C)CO)C(=O)c2cc(C#CC3(O)CCCC3)cnc2O[C@@H]1CN(C)S(=O)(=O)c1ccc(F)cc1 | inactive
Clc1ccc(COC(Cn2ccnc2)c2ccc(Cl)cc2Cl)c(Cl)c1.O=[N+]([O-])O (stereo not drawn) | inactive
CO/N=C1\CN(c2nc3c(cc2F)c(=O)c(C(=O)O)cn3C2CC2)C[C@@H]1CN | active
C[C@H]1CN([C@@H](C)CO)C(=O)Cc2cc(NS(C)(=O)=O)ccc2O[C@@H]1CN(C)C(=O)Nc1ccc(C(F)(F)F)cc1 | inactive
COC(=O)[C@@H]1CC(=O)O[C@H](C)C/C=C/C=C/[C@H](O)[C@H](C)C[C@H](CC=O)[C@H](O[C@H]2O[C@H](C)[C@@H](O[C@H]3C[C@@](C)(O)[C@@H](OC(=O)CC(C)C)[C@H](C)O3)[C@H](N(C)C)[C@H]2O)[C@H]1OC | active
C[C@@H]1CCCCO[C@@H](CN(C)Cc2ccc(C(=O)O)cc2)[C@H](C)CN([C@H](C)CO)C(=O)c2cc(NC(=O)Nc3ccc(F)cc3)ccc2O1 | inactive
C[C@H]1CC/C=C\[C@H]2O[C@@]34C=CCN(c5ccc6ccccc6c5)C(=O)[C@H]3N(CCCO)C(=O)[C@@H]4[C@@H]2C(=O)O1 | inactive
CC1(C)SC2C(NC(=O)C(C(=O)[O-])c3ccsc3)C(=O)N2C1C(=O)[O-].[Na+].[Na+] (stereo not drawn) | inactive
C[C@@H]1CCCCO[C@H](CN(C)C(=O)Nc2ccc(C(F)(F)F)cc2)[C@@H](C)CN([C@H](C)CO)C(=O)c2cc(NC(=O)Cc3ccccc3)ccc2O1 | inactive
Cc1cc2nc(C(=O)NC[C@H]3CCCS(=O)(=O)C3)cc(-c3ccccc3Cl)c2c(C)c1-c1ccncc1 | inactive
C[C@H]1CN([C@@H](C)CO)C(=O)Cc2cc(NS(=O)(=O)c3cn(C)cn3)ccc2O[C@H]1CN(C)C(=O)NC1CCCCC1 | inactive
O=C(C[C@H]1CC[C@H]2[C@@H](COC[C@H](O)CN2C(=O)Nc2cc(Cl)cc(Cl)c2)O1)N1CCOCC1 | inactive
CC(C)(Sc1cc(C(C)(C)C)c(O)c(C(C)(C)C)c1)Sc1cc(C(C)(C)C)c(O)c(C(C)(C)C)c1 | inactive
C[C@@H]1CN([C@@H](C)CO)C(=O)c2cccc(NS(=O)(=O)c3ccc(F)cc3)c2O[C@H]1CN(C)C(=O)Nc1ccc(C(F)(F)F)cc1 | inactive
COc1ccc(-c2cc3c(c(CCc4ccccc4)n2)[Si](C(C)C)(C(C)C)O[C@H]3c2ccccc2)cn1 | inactive
C[C@@H]1CN([C@H](C)CO)C(=O)c2cc(NC(=O)Nc3ccc(C(F)(F)F)cc3)ccc2O[C@@H]1CN(C)CC1CCCCC1 | inactive
CC[C@H]1OC(=O)[C@H](C)[C@@H](O[C@H]2C[C@@](C)(OC)[C@@H](O)[C@H](C)O2)[C@H](C)[C@@H](O[C@@H]2O[C@H](C)C[C@H](N(C)C)[C@H]2O)[C@](C)(O)C[C@@H](C)C(=O)[C@H](C)[C@@H](O)[C@]1(C)O | active
